# Values joined by “and” are separate entries in the source; they are usually repeats but may differ in a detail not shown here. Equal values may be shown once. Results filed as inconclusive are left out. Where a call stands in place of a potency, no number is given. A number with no mark means an inactive call. Active and inactive are the calls of the source. The call rests on the fitted dose curve; in most records, active means well fitted activation curve with a large enough effect in the repeat runs; inconclusive means weak or mixed curves; inactive means flat fitted curve, though single readings scatter.
# Assay: A CellTox Green Cytotoxicity Assay to monitor cytotoxicity in HepG2 cells - 24 hour (AID 1224878); further: nearly all actives have a fitted effect of over 45% in size
# Settings: CellTox Green fluorescence; series mostly up to 76.8 µM
# Description: National Center for Advancing Translational Sciences [NCATS]
# NIH Chemical Genomics Center [NCGC]
# U.S. Environmental Protection Agency [EPA]
# National Institutes of Environmental Health Sciences [NIEHS]
# National Toxicology Program [NTP]
# Cell-based models are critical for drug discovery. Determining the natural cytotoxic effects resulting from test compounds is an essential research activity. A CellTox Green Cytotoxicity Assay to monitor cytotoxicity in real time of continues cell culture during 40 hours of the compound treatment was used to screen Tox21 10K library compounds in HepG2 cells. CellTox Green Cytotoxicity Assay is a nonlytic, homogeneous, biofluorescent method to measure cytotoxicity in cell culture after experimental manipulation. The assay system uses a proprietary asymmetric cyanine dye that is excluded from viable cells but preferentially stains the dead cell's DNA. […] Viable cells produce no appreciable increases in fluorescence. Therefore, the fluorescence signal produced by the binding interaction with dead cell DNA is proportional to cytotoxicity.
# The mixture of HepG2 cell suspension and reagents were dispensed at 600cells/6 ul/well in 1536-well tissue culture treated black solid bottom plates using a Multidrop dispenser. After the assay plates were incubated at a 37 C/5% CO2 incubator for 5 hours, 23 nL of compounds dissolved in DMSO, positive and negative controls was transferred to the assay plate by a pintool work station. The plates were incubated at 37 C for 40 hours. The fluorescence intensity were measured at 0h, 8h, 16h, 24h, 32h and 40h time points using ViewLux plate reader during compound treatment.
# Potency means the concentration at half of the fitted maximal effect.
Compound,Potency,cytotoxicity
COc1cccc2c1C(=O)c1c(O)c3c(c(O)c1C2=O)C[C@@](O)(C(C)=O)C[C@@H]3O[C@H]1C[C@H](N)[C@H](O)[C@H](C)O1,inactive,–
Cc1cc(-c2ccc(N=Nc3cc(S(=O)(=O)O)c4ccccc4c3N)c(C)c2)ccc1N=Nc1cc(S(=O)(=O)O)c2ccccc2c1N,inactive,–
CC(=O)[C@H]1CC[C@H]2[C@@H]3CCC4=CC(=O)CC[C@]4(C)[C@H]3CC[C@]12C,inactive,–
O=c1[nH]c(=O)n([C@H]2C[C@H](O)[C@@H](CO)O2)cc1F,6.01 µM (active),–
Nc1nc(N)nc(-c2cc(Cl)ccc2Cl)n1,inactive,–
Clc1nnc(Cl)c2ccccc12,inactive,–
CCN(CC)c1ccc2c(-c3ccc(S(=O)(=O)O)cc3S(=O)(=O)[O-])c3ccc(=[N+](CC)CC)cc-3oc2c1,inactive,–
CCCCCCCCCCOC(=O)c1ccccc1C(=O)OCCCCCCCC,inactive,–
NC(=S)NC(N)=S,inactive,–
COc1cc(C)ccc1O,inactive,–
OC1CCC(C2CCCCC2)CC1 (stereo not given),43.6 µM (active),–
O=C1NC(=O)[C@@H]2CC=CC[C@H]12,inactive,–
ClCCl,inactive,–
CCC(=O)C(=O)CC,inactive,–
C=CC(=O)OCCOC(=O)C=C,inactive,–
CCCCCCCC,inactive,–
CC(C)Cn1cnc2c(N)nc3ccccc3c21,–,-13.9% [at 15.8 µM]
CCCC(=O)OCCc1ccccc1,43.6 µM (active),–
OCCN1CCN(CCCN2c3ccccc3Sc3ccc(C(F)(F)F)cc32)CC1,26.8 µM (active),–
CCn1c2ccccc2c2cc([N+](=O)[O-])ccc21,inactive,–

Compound,Potency,cytotoxicity
FC(F)(F)c1cccc(Cl)c1,inactive,–
C=CCn1c(=O)n(CC=C)c(=O)n(CC=C)c1=O,inactive,–
O=[N+]([O-])c1ccc(O)cc1C(F)(F)F,inactive,–
NC[C@H]1O[C@H](O[C@H]2[C@H](O[C@@H]3O[C@H](CO)[C@@H](O)[C@H]3O)C(O)[C@H](N)C[C@@H]2N)[C@H](N)[C@@H](O)[C@@H]1O (stereo not given in full),–,9.58% [at 6.97 µM]
COCCOc1cc2cc(C(=O)NC3CCN(C(C)C)CC3)n(CC(=O)Nc3ccc(Cl)cn3)c2cn1,inactive,–
CCCCCCCCCCCCCC[N+](C)(C)C,10.6 µM (active) and 19.5 µM (active) and 23.9 µM (active),–
CCCCCC/C=C\CCCCCCCC(=O)O,inactive,–
CC(N=C(NC#N)Nc1ccncc1)C(C)(C)C (stereo not given),inactive,–
S=c1nccc[nH]1,inactive,–
c1ccsc1,inactive,–
CCCNCCC,inactive,–
C#Cc1ccc(-c2ccccc2F)cc1,inactive,–
Nc1nc2c(ncn2COCCO)c(=O)[nH]1,inactive,–
O=[N+]([O-])c1ccc(F)c(Cl)c1,inactive,–
O=C1CCCCCCCCCCCCCCCO1,43.6 µM (active),–
CC1(C)CCC[C@]2(C)[C@H]3CC(=O)O[C@]3(C)CC[C@@H]12,inactive,–
CCC(CC)(CC(=O)Nc1cccc(/C=C/c2nc(C3CCC3)cs2)c1)C(=O)O,inactive,–
C[C@H]1NCc2cc(-c3ccc4c(=O)c(C(=O)O)cn(C5CC5)c4c3OC(F)F)ccc21,–,1.74% [at 15.8 µM]
CCCCN(CCCC)CC(O)c1cc(Cl)cc2c1-c1ccc(Cl)cc1/C2=C/c1ccc(Cl)cc1 (stereo not given),23.9 µM (active),–
CCCCCCCCCCCCCC[N+](C)(C)Cc1ccccc1,39.5 µM (active) and 16.9 µM (active) and 17.8 mM (active),–
